Measured values published in the supplement of paper PMC12067093, “Discovery and optimisation of a covalent ligand for TRIM25 and its application to targeted protein ubiquitination” (Chemical Science, 2025).
Targets with the largest changes are over-represented here; the source holds about 21,000 in all.

These targets were tested with CC1Cc2ccccc2N1C(=O)C1CCCN(C1)C(=O)CCl (mixture of isomers) [TRIM25 ligand 11 (diastereomer mixture)] (assay: probe-labelled cysteine peptide fold change vs DMSO (competition) (log2 fold change); higher = less target engagement (more negative = stronger competition)). Details: 10 µM; THP-1; incubation time: 4 h.
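Note: competitive chemoproteomic profiling in live THP-1 cells with an iodoacetamide desthiobiotin (IA-DTB) probe, comparing probe-labelled peptide intensities in compound-treated cells against DMSO-treated controls.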

UniProt Q9H4A4, sequence (Q9H4A4 whole entry, looked up): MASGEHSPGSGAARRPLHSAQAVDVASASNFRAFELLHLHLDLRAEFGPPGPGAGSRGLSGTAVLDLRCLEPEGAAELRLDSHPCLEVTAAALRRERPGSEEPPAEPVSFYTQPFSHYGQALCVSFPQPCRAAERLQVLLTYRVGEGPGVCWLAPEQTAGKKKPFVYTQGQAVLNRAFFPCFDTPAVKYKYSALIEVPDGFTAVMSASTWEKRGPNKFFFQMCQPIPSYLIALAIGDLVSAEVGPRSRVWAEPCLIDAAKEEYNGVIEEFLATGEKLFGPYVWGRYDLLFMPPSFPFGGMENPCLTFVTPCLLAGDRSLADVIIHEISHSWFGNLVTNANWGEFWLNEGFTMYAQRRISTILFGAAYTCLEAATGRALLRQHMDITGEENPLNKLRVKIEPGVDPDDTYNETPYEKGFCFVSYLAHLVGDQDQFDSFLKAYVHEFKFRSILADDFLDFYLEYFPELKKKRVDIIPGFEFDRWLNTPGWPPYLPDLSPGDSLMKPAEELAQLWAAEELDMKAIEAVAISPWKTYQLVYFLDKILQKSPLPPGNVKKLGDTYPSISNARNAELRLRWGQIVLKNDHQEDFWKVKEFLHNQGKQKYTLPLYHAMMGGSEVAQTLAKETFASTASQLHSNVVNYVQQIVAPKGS
UniProt Q15042, sequence (Q15042 whole entry, looked up): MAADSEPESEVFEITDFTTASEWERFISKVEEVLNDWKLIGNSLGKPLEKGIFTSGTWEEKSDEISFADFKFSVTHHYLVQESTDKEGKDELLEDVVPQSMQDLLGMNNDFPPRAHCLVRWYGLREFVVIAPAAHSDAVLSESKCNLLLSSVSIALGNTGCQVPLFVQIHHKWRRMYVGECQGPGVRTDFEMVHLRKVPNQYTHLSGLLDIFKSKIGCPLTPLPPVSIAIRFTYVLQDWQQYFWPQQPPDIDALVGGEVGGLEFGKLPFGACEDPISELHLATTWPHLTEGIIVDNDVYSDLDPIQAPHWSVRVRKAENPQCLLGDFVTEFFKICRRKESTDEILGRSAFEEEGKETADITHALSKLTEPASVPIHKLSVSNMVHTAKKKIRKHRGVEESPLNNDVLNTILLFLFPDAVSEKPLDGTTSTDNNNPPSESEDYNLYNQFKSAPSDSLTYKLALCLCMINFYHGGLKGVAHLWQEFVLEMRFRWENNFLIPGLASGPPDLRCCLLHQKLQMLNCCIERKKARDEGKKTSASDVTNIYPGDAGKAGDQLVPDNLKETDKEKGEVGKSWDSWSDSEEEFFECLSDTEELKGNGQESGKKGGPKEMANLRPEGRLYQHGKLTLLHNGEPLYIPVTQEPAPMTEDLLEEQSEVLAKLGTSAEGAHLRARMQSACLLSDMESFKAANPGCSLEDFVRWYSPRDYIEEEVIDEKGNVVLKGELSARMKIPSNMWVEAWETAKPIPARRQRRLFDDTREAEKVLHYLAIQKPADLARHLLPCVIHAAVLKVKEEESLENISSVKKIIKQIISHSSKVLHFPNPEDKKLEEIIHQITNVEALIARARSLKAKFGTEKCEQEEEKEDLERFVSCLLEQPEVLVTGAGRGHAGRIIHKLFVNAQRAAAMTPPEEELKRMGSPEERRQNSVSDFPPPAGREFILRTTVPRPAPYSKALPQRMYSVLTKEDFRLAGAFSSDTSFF
UniProt P62834, sequence (P62834 whole entry, looked up): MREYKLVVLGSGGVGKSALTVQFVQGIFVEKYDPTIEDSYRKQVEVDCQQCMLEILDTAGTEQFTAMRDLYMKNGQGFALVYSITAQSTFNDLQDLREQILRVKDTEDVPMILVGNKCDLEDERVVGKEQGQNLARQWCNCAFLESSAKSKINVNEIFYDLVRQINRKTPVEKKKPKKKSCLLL
UniProt Q9P258, sequence (Q9P258 whole entry, looked up): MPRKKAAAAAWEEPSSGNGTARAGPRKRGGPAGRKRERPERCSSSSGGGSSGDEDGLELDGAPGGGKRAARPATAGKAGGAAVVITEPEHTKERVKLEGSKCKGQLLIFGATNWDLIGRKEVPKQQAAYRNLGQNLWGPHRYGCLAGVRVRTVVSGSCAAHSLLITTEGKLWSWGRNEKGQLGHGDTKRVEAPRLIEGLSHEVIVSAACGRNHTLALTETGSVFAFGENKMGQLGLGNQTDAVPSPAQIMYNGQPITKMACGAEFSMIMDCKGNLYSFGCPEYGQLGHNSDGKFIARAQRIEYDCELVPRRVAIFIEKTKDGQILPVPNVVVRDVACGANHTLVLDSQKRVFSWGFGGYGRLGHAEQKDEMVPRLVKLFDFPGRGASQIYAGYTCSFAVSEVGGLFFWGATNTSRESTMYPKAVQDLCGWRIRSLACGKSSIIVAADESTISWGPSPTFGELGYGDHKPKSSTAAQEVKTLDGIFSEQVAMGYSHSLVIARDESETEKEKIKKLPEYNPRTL
UniProt Q7Z5J4, sequence (Q7Z5J4 whole entry, looked up): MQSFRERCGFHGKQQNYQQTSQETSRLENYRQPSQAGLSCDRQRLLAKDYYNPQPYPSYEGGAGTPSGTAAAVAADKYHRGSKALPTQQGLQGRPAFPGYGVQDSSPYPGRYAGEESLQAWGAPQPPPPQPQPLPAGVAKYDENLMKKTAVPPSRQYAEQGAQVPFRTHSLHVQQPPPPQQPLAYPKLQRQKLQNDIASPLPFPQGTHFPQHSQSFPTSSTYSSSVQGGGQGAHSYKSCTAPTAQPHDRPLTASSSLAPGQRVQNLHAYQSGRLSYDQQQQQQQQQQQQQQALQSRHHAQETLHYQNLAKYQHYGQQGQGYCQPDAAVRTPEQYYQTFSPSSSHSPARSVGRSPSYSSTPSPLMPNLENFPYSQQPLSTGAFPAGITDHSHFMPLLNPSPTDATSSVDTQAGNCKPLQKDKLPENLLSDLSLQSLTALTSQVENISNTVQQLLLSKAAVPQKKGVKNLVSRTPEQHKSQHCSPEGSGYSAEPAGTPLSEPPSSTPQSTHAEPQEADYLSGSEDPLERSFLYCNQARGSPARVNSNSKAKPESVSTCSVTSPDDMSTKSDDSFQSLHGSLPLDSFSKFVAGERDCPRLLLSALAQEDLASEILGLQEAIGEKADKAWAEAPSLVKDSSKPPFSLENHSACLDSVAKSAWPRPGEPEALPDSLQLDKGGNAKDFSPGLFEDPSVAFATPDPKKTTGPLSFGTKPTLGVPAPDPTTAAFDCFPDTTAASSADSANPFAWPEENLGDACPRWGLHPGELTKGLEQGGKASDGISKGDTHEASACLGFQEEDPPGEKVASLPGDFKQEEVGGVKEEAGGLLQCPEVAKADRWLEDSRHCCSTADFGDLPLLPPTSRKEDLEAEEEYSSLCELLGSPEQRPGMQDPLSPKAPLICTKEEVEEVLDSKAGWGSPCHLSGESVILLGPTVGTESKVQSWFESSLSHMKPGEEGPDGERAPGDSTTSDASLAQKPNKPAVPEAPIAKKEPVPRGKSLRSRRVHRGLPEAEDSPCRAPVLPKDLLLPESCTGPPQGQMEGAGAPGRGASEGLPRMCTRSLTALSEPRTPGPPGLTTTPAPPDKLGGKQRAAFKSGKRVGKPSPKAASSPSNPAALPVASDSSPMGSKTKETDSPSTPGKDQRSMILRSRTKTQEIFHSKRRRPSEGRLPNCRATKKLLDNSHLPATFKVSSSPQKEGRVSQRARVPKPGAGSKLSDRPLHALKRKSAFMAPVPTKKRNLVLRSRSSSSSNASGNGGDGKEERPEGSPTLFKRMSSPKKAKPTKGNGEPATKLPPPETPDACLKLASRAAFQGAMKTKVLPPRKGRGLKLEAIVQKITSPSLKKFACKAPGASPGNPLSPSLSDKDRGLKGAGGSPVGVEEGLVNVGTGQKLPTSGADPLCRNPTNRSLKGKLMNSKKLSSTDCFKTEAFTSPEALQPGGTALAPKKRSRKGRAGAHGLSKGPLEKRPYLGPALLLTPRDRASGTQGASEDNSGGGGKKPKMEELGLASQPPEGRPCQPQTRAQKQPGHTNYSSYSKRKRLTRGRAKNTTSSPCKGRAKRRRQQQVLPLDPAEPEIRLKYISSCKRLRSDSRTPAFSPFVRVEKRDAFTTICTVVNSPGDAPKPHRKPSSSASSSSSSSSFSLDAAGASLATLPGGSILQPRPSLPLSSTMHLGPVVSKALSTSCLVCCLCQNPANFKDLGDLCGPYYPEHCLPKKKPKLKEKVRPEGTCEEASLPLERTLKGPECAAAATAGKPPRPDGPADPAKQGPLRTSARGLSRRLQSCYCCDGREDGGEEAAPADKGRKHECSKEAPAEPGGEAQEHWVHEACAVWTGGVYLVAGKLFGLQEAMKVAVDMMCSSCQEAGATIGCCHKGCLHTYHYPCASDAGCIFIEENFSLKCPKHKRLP
UniProt Q06323, sequence (Q06323 whole entry, looked up): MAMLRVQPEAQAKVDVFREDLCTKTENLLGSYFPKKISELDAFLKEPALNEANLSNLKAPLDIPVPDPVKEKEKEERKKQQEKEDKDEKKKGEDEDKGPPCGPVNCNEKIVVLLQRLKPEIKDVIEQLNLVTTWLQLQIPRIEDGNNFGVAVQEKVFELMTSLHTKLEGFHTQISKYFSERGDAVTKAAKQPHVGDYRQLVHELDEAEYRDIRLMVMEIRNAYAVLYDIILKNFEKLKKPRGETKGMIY
UniProt P84095, sequence (P84095 whole entry, looked up): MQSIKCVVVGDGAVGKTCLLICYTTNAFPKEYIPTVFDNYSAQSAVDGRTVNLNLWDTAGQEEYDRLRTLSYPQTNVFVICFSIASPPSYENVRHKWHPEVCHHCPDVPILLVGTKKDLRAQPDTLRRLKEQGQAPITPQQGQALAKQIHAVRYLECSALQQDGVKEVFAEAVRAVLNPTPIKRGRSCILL
UniProt P35249, sequence (P35249 whole entry, looked up): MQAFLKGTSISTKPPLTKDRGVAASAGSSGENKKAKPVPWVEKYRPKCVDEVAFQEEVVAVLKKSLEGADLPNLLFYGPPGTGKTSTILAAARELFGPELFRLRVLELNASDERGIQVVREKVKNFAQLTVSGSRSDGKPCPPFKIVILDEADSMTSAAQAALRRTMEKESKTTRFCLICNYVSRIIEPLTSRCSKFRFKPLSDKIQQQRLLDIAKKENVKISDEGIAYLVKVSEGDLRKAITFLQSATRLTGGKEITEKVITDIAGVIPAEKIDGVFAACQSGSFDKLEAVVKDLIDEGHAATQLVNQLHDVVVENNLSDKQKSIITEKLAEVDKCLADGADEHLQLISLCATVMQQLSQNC

Target | probe-labelled cysteine peptide fold change
RAB3GAP1_Q15042_873_FVSCLLEQPEVLVTGAGR (UniProt Q15042) | 0.274
RHOG_P84095_105_WHPEVCHHCPDVPILLVGTKK (UniProt P84095) | -0.292
RAI1_Q7Z5J4_899_APLICTK (UniProt Q7Z5J4) | -0.024
PTPN12_Q05209_343_SCLVEGDAK (UniProt Q05209) | 0.155
RAD21_O60216_35_AHVFECNLESSVESIISPK (UniProt O60216) | 0.0257
RABGEF1_Q9UJ41_359_RDLSIEEQSECAQDFYHNVAER (UniProt Q9UJ41) | 0.648
PSME1_Q06323_101_KKGEDEDKGPPCGPVNCNEK (UniProt Q06323) | -0.56
RANBP2_P49792_3221_ITITECGQI (UniProt P49792) | -0.127
RAP1A_P62834_118_DTEDVPMILVGNKCDLEDERVVGK (UniProt P62834) | -0.603
RBM22_Q9NW64_74_TEVCQTCSK (UniProt Q9NW64) | -0.0386
RGMB_Q6NW40_226_ITIIFKAHHECTDQK (UniProt Q6NW40) | -0.5
RANBP3_Q9H6Z4_249_NESSNASEEEACEK (UniProt Q9H6Z4) | 0.387
RNPEP_Q9H4A4_85_LDSHPCLEVTAAALR (UniProt Q9H4A4) | 0.0713
RCC2_Q9P258_280_GNLYSFGCPEYGQLGHNSDGK (UniProt Q9P258) | 0.288
RFC4_P35249_180_FCLICNYVSR (UniProt P35249) | -0.16
RPL30_P62888_52_LVILANNCPALR (UniProt P62888) | 0.0216
